Hits are enriched below; roughly 19% of the tested compounds scored in any of these assays.
TDP1 block: TDP1 (human) enzyme inhibition | Q9NUW8 | recombinant TDP1, AlphaScreen DNA substrate cleavage | Potency, µM (top dose mostly 130 µM), for inactives: at the highest dose activity change, negative = inhibition, actives largely listed as inhibitors | 0.28% of 350,000 active; note: nearly all actives have a fitted effect of over 40% in size
Target sequence (Q9NUW8 whole entry, looked up): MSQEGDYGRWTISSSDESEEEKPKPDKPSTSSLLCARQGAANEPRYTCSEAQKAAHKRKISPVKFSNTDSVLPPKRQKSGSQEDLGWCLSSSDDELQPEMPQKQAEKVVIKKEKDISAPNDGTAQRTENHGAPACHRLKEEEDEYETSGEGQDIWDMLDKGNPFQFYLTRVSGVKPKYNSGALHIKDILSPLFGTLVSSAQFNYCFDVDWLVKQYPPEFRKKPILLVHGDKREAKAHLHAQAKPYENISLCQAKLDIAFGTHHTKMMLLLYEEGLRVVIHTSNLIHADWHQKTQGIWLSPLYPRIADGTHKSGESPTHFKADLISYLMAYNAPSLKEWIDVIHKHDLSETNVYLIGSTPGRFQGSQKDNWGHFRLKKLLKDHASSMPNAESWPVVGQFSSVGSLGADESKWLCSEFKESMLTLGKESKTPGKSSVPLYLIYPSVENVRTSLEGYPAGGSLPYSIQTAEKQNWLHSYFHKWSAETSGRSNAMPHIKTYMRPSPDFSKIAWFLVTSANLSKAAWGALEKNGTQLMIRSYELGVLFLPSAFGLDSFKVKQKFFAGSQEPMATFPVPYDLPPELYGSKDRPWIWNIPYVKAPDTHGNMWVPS
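Signal: AlphaScreen proximity between streptavidin donor and anti-FITC acceptor beads on intact substrate. Reaction: Tdp1 1 nM, substrate 15 nM final, 5 min RT after 15 min compound preincubation.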
VP16 counter: inhibits Gal4-VP16 luciferase reporter, ROR gamma counter-screen. Potency, µM (series often up to 53.6 µM), inactives show at the top dose activity, negative = inhibition, most hits filed as inhibitors. AID 2546. 3.5% of 310,000 active. Drosophila S2 Gal4-VP16 UAS-luciferase, luminescence, 20 h;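 note: Gal4-VP16 expression switched on by copper sulfate through the metallothionein promoter; nearly all actives have a fitted effect of over 50% in size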
DT40 TDP1 CPT: DT40-hTDP1 cell growth loss with CPT. chicken DT40 Tdp1-/-;hTDP1 cells + 20 nM CPT, ATP luminescence, 48 h. Potency, µM (highest dose often 46.2 µM), inactives show at the top dose activity change, negative = growth inhibition, most hits filed as inhibitors. 12% of 420,000 active. AID 686979; note: nearly all actives have a fitted effect of over 55% in size
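Chicken DT40 Tdp1-/- cells stably complemented with human TDP1 were seeded at 400 cells/well in medium containing 20 nM camptothecin, exposed to pin-transferred compounds, and grown at 37 °C for at least 48 hr. Viability was read as ATP luminescence.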
RORg inh: blocks mouse ROR gamma transcriptional activity | 5.4% of 310,000 active | P51450 | Potency, µM (series often up to 53.6 µM), without a hit: at the top dose activity change, negative = inhibition, most hits filed as inhibitors | Drosophila S2 Gal4-RORgamma UAS-luciferase reporter, 20 h; note: nearly all actives have a fitted effect of over 60% in size
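A Gal4/UAS one-hybrid system in insect cells: metallothionein-promoter Gal4–ROR gamma fusion plus Photinus luciferase reporter. Copper sulfate 700 uM final, 20 hr ambient incubation, luminescent detection after 10 min with reagent.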
DT40 TDP1 no CPT: qHTS for Inhibitors of human tyrosyl-DNA phosphodiesterase 1 (TDP1): qHTS in cells in absence of CPT. Potency, µM (doses to about 46.2 µM), for the others: at the highest dose activity change, negative = growth inhibition, most hits filed as inhibitors. AID 686978, 2013. DT40 Tdp1-/- hTDP1 cells, no CPT, ATP luminescence, 48 h. 15% of 420,000 active; note: nearly all actives have a fitted effect of over 55% in size
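Compound effects on proliferation are scored in DT40 Tdp1-/-;hTDP1 cells in the absence of CPT. ATP levels (CellTiter-Glo luminescence) are recorded after a ≥48 hr, 37 °C incubation.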
The depositor's hits bear a star; ? = inconclusive; · = no result given; [ ] = remark or other dose. Calls come from the whole dose curve; as a rule, active = well fitted curve in the direction sought with a large enough effect; inconclusive = small, poorly fitted or top-dose-only effect, or another doubt; inactive = no such curve, though single readings can be large; an effect the other way counts as inactive or inconclusive. % is set by controls: 0 for no effect and ±100 for the full control effect; potency is the fitted concentration of half-maximal effect.

SMILES	TDP1 block	VP16 counter	DT40 TDP1 CPT	RORg inh	DT40 TDP1 no CPT
O=C(CCCN1C(=O)/C(=C/c2ccccc2)SC1=S)NCCCn1ccnc1	9.3%	4.47µM*	?	5.01µM*	?
CCCCCCSc1cc(-c2nc3cc(C)ccn3c2NC2CCCCC2)ccc1OC	3.5%	·	?	·	16.4µM*
CC1=NN(C(=O)c2ccc(Cn3nc(C)c([N+](=O)[O-])c3C)cc2)C(O)(C(F)(F)F)C1 (stereo not drawn)	0.0%	11.2µM*	?	11.2µM*	-20.2%
Cc1nc(C)c(C(=O)Nc2ncc([N+](=O)[O-])s2)o1	?	?	?	7.94µM*	?
CCOC(=O)c1c(NC(=O)c2ccc(C)cc2)sc2c1CCCCC2	0.0%[2.28 µM]	·	9.7%	·	4.6%
C#CC1(NC(=O)N(C)C)CCCCC1	·	3.9%	-10.9%	-10.0%	-21.8%
S=C(Cc1ccc(-c2ccccc2)cc1)N1CCOCC1	·	·	-23.3%	·	-19.1%
Cc1ccc(O)c(C(CC(=O)NC(C)C)c2ccccc2)c1 (stereo not drawn)	2.4%	22.8%	-2.3%	3.6%	-3.0%
O=C(NCc1ccccc1)C(c1ccc(F)cc1)N1CCN(CCN2CCOCC2)CC1 (stereo not drawn)	·	·	-11.3%	·	-5.6%
Nc1nc2c(ncn2[C@H]2C[C@H](O)[C@@H](CO)O2)c(=O)[nH]1	0.1%	·	4.61µM*	·	2.06µM*
COc1cc(/C=C2\SC(=S)N(CCC(=O)N3CCCCC3)C2=O)cc(OC)c1OC	0.4%[0.0935 µM]	-28.2%	16.4µM*	?	?
O=C(c1ccccc1)c1nn(-c2ccc(Cl)cc2)cc1C(=O)c1cc2ccccc2oc1=O	1.9%	5.2%	-25.2%	-31.4%	-21.7%
Cc1nnc(SCC(=O)NCC(=O)Nc2ccc(F)c(F)c2F)n1N	0.9%	·	10.8%	·	-1.2%
Cc1ccc(N=C(NO)c2cnccc2C(F)(F)F)c(C)c1	·	-14.0%	-13.7%	3.4%	2.1%
CC(=O)N/C(=C\c1ccccc1)C(=O)OCc1ccc(F)cc1	4.9%	?	-12.0%	?	-0.6%
Cc1nc2[nH]c(=S)[nH]c2cc1Br	2.9%	-2.9%	-0.7%	11.2µM*	-1.9%
CCCCCC(=O)N1C[C@H](n2cc(C3CC3)nn2)[C@@H](O)C[C@@H]1c1ccc(Cl)cc1	·	·	?	·	13µM*
CC(NC(=S)NNS(=O)(=O)c1cccc([N+](=O)[O-])c1)c1ccccc1 (stereo not drawn)	4.9%	6.31µM*	-8.0%	7.08µM*	7.2%
CCOC(=O)C1CCCN(CC(=O)NC2=Nc3ccccc3N=C(C)C2c2ccccc2)C1 (stereo not drawn)	5.2%	5.6%	?	13.7%	?
Cc1ccc(-c2csc(NCCn3c(C(F)(F)F)nc4ccccc43)n2)cc1	·	-25.2%	?	-13.9%	?
O=C(NCc1nc2ccccc2[nH]1)C1=C[C@H](c2csc3ccccc23)C[C@H](OCc2ccc(CO)cc2)O1	4.7%	-15.3%	?	-17.3%	14.6µM*
CC(=O)Nc1ccc(N=Cc2c(O)c(C(=O)Nc3ccccc3)cc3ccccc23)cc1	-2.9%	-4.0%	?	4.1%	16.4µM*
COc1cc(/C=C/C(=O)N2C(=O)c3cccc(N)c3C2=O)cc(OC)c1OC	0.0%	?	5.8µM*	-10.1%	29.1µM*
Cc1c(C(Nc2ccccn2)c2ccccc2)c(=O)n(-c2ccccc2)n1C (stereo not drawn)	-2.4%	-0.7%	14.9%	?	-17.7%
COc1ccc(COCC(O)CN2CCCC(C(F)(F)F)C2)cc1 (stereo not drawn)	0.1%	-3.6%	·	12.3%	·
SMILES	TDP1 block	VP16 counter	DT40 TDP1 CPT	RORg inh	DT40 TDP1 no CPT
COc1ccccc1NC(=O)c1c(NCc2ccc(C)o2)sc2c1CCCCC2	10.4%	·	5.8µM*	·	6.51µM*
COc1cccc(OC)c1OCC(=O)Nc1ccc(S(=O)(=O)N2CCCC2)cc1	-1.2%	·	?	·	?
Nc1cc(=O)[nH]c(=O)n1Cc1ccco1	4.4%	-1.4%	-8.8%	7.9%	-16.2%
CCN(C[C@H]1N[C@@](CC)(C(=O)OC)[C@H]2C(=O)N(Cc3ccccc3)C(=O)[C@@H]12)S(=O)(=O)c1ccc(F)cc1	1.4%	·	?	·	20.6µM*
CN(C)CCCNC(=S)N(CCN(C)C)Cc1cc2cc3c(cc2[nH]c1=O)OCCO3	·	0.9%	23.2%	-28.3%	-2.1%
COc1cc2cc(CN(CCc3ccccc3C)C(=S)NCCCN3CCOCC3)c(=O)[nH]c2cc1OC	·	-6.6%	?	2.7%	?
CCOC(=O)N1CCC(n2c(SCC(=O)NCc3ccco3)nc3ccsc3c2=O)CC1	0.0%	-3.4%	23.1µM*	12.0%	18.4µM*
CCCC1CCc2c(sc(N)c2C(N)=O)C1 (stereo not drawn)	4.0%	-5.8%	16.4µM*	10.7%	20.6µM*
CN(C)c1ccc(C2C=C(c3ccccc3)Nc3nnnn32)cc1 (stereo not drawn)	·	·	?	·	18.4µM*
COCCCNC(=O)c1oc2c(c1C)-c1nn(Cc3ccc(Cl)cc3)cc1CC2	2.6%	·	23.1µM*	·	18.4µM*
CCN(CC)c1ccc(S(=O)(=O)N2CCOCC2)cc1NC(=O)COC(=O)/C=C/c1ccco1	·	·	23.1µM*	·	25.9µM*
O=C(c1cccs1)N(Cc1cc2ccccc2[nH]c1=O)c1ccccc1	2.8%	-16.1%	13µM*	?	10.3µM*
COc1ccc2cc3c(N)nn(C(=O)c4cccc([N+](=O)[O-])c4)c3nc2c1	0.0%	-6.9%	?	16.7%	?
COc1cccc(N2CCN(c3ccc4nnc(CCC(=O)Nc5cccc(C(C)=O)c5)n4n3)CC2)c1	-1.5%	3.4%	16.4µM*	-18.9%	?
COc1ccc(C(=O)N/C(=C\c2ccc(-c3cccc([N+](=O)[O-])c3)o2)C(=O)NCCCN2CCOCC2)cc1	·	·	?	·	16.4µM*
CCN=c1scc(-c2ccccc2)n1/N=C/c1ccccn1	8.2%	7.94µM*	4.11µM*	4.47µM*	3.66µM*
COc1ccc(C(=O)NC(=S)NCc2ccco2)cc1	·	11.2µM*	?	6.31µM*	?
COc1ccc(-c2nc(Cn3c(SCc4ccc(C)cc4)nc4cccnc43)c(C)o2)cc1OC	8.7%	·	5.17µM*	·	?
COc1cc(-c2cc(NC=O)c3ncc(-c4cccc(C(F)(F)F)c4)n3c2)cc(OC)c1OC	·	·	8.2µM*	·	10.3µM*
O=C(NCc1nc2ccccc2[nH]1)C1=C[C@@H](C2CCCCC2)C[C@@H](OCCCCO)O1	·	6.0%	20.6µM*	-8.0%	14.6µM*
COCCCn1c(=S)[nH]c2sc3c(c2c1=O)CCCC3	-3.9%	1µM*	?	0.794µM*	-8.2%
CC(C)(C)c1ccccc1NC(=S)NC1CCCC1	5.4%[56.1 µM]	3.55µM*	?	4.47µM*	?

Bioassay records deposited in PubChem BioAssay by National Center for Advancing Translational Sciences (NCATS).
